PubChem BioAssay (NCATS)
Inconclusive results are not listed. Unmarked numbers belong to inactive results. The source made the active and inactive calls. Calls come from the whole dose curve; as a rule, active = well fitted inhibition curve with a large enough effect; inconclusive = small, poorly fitted or top-dose-only effect; inactive = flat fitted curve, though single readings scatter.

Biological target: DNA repair nuclease/redox regulator APEX1 (Homo sapiens) (UniProt P27695)
Test: qHTS Validation Assay for Inhibitors of the Human Apurinic/apyrimidinic Endonuclease 1 (APE1) (AID 1705;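 for activity change, negative = inhibition: TAMRA fluorescence gain over two minutes as APE1 cuts a quenched THF abasic duplex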)
Details: purified APE1 endonuclease activity, fluorescence, titration; series mostly up to 57.1 µM; activity change, negative = inhibition: at the top concentration
Excerpt: Assay Provider: David M. Wilson, III, National Institute on Aging, NIH
Screening Center PI: Austin, C.P.
Screening Center: NIH Chemical Genomics Center [NCGC]
The apurinic/apyrimidinic endonuclease APE1 is the primary mammalian enzyme responsible for the removal of abasic (or AP) sites in DNA and functions centrally in the base excision DNA repair (BER) pathway. […] Thus, targeting APE1 could improve the efficacy of current treatment paradigms by promoting selective sensitization or protection of diseased and normal cells, respectively.
Inhibition of APE1 activity was screened by utilizing double-stranded short substrate containing tetrahydrofuran (THF) abasic site labeled with rhodamine-type fluorophore (TAMRA) at the 5'-end and with non-fluorescent Black Hole Quencher-2 (BHQ-2) at the opposing 3'-end. An increase in the fluorescence intensity due to incision of the abasic site by APE1 was used to measure the enzyme activity.
1. Substrate: 50 nM final concentration of TAMRA/BHQ-2 substrate dispensed throughout the plate.
2. Enzyme: […] nM APE1 final concentration in columns 1, 2, 5-48. Column 1 is neutral (100% activity)
3. Control: Pintool transfer of control inhibitor NSC-13755 to column 2 of all assay plates. Two-fold, 16 pt dilution in duplicate to produce final concentrations in the […] uM - […] nM range.
3. Buffer columns in columns 3 and 4 were used as negative control (no enzyme).
Three uL of enzyme were dispensed to 1536-well Greiner black solid bottom plates. Compounds (23 nL) were transferred via Kalypsys pintool. The plates were incubated for 15 min at room temperature, and then 1 uL of substrate solution was added to start the reaction. The plates were immediately transferred into ViewLux High-throughput CCD imager (Perkin-Elmer) in order to measure the reaction progress in kinetic mode (three reads every 60 seconds) using 525 nm excitation and 598 nm emission fluorescence protocol. The fluorescence intensity difference between the third and the first time points was used to compute reaction progress.
% is set by controls: 0 for no effect and ±100 for the full control effect; potency is the fitted concentration of half-maximal effect.

Sequence of DNA repair nuclease/redox regulator APEX1 (Homo sapiens) (P27695 whole entry, looked up): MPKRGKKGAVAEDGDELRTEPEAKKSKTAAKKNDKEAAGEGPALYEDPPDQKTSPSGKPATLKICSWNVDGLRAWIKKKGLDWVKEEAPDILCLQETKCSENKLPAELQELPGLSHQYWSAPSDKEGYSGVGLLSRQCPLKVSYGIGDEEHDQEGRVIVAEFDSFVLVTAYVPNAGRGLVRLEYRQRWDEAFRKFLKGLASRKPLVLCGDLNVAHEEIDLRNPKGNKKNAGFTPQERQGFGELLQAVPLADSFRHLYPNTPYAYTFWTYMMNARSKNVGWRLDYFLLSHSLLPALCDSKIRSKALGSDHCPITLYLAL

| SMILES | activity change, negative = inhibition | Potency |
| --- | --- | --- |
| CCN1CCc2nc(N)oc2CC1 | 8.45% |  |
| C[C@]12CCC(=O)C=C1CC[C@@H]1[C@@H]2CC[C@@]2(C)[C@H]1CC[C@]2(O)C(=O)CO | -1.56% |  |
| CC(N=C(NC#N)Nc1ccncc1)C(C)(C)C (stereo not given) | 4.83% |  |
| CCCN1C[C@H](CSC)C[C@@H]2c3cccc4[nH]cc(c34)C[C@H]21 | 6.67% |  |
| Nc1c2c(nc3ccccc13)CCCC2O (stereo not given) | 0.82% |  |
| CCN(Cc1ccncc1)C(=O)C(CO)c1ccccc1 (stereo not given) | -9.19% |  |
| CCCC(C(=O)OCCN(CC)CC)(c1ccccc1)c1ccccc1 | 0.549% |  |
| O=C1CC2(CCCC2)CC(=O)N1CCCCN1CCN(c2ncccn2)CC1 | -4.67% |  |
| COc1ccc(CN(CCN(C)C)c2ccccn2)cc1 | -6.37% |  |
| NCCCNCCSP(=O)(O)O | -3.71% |  |
| Cc1cc(C)c(/C=C2\C(=O)Nc3ccccc32)[nH]1 | -19% |  |
| CCCCNc1ccc(C(=O)OCCN(C)C)cc1 | -10.4% |  |
| CCc1c(C)[nH]c2c1C(=O)C(CN1CCOCC1)CC2 (stereo not given) | 4.08% |  |
| CN(C)CCCN1c2ccccc2Sc2ccccc21 | -4.76% |  |
| c1ccc2c(c1)CCCC2C1=NCCN1 (stereo not given) | -6.04% |  |
| OCCN1CCN(CCCN2c3ccccc3C=Cc3ccccc32)CC1 |  | inactive |
| CNC1(C)C2CCC(C2)C1(C)C (stereo not given) | -4.39% |  |
| CCC(=O)c1ccc2c(c1)N(CCCN(C)C)c1ccccc1S2 | -3.17% |  |
| O=C(O)CN(CCOCCOCCN(CC(=O)O)CC(=O)O)CC(=O)O | 1.4% |  |
| C=CCc1ccccc1OCC(O)CNC(C)C (stereo not given) | -3.56% |  |

| SMILES | activity change, negative = inhibition | Potency |
| --- | --- | --- |
| CSc1ccc(C(=O)c2[nH]c(=O)[nH]c2C)cc1 | -10.8% |  |
| CCCNC(C)C(=O)Nc1ccccc1C (stereo not given) | 6.54% |  |
| NC(N)=N/N=C/c1c(Cl)cccc1Cl | -9.91% |  |
| Cc1nc2sccn2c(=O)c1CCN1CCC(=C(c2ccc(F)cc2)c2ccc(F)cc2)CC1 | -7.48% |  |
| CN(C)C(=O)Oc1cccc([N+](C)(C)C)c1 | 3.26% |  |
| CN(C)CCN(Cc1cccs1)c1ccccn1 | -6.53% |  |
| NC(Cc1ccc(Cl)cc1)C(=O)O (stereo not given) | 4.59% |  |
| O=C(O)CCCCCCCC(=O)O | -8.09% |  |
| CC(=O)[C@]1(O)Cc2c(O)c3c(c(O)c2[C@@H](O[C@H]2C[C@H](N)[C@H](O)[C@H](C)O2)C1)C(=O)c1ccccc1C3=O |  | 14.1 µM (active) |
| Nc1ncn([C@@H]2O[C@H](CO)[C@@H](O)[C@H]2O)c(=O)n1 | 6.89% |  |
| NS(=O)(=O)c1cc2c(cc1Cl)NC(C1CC3C=CC1C3)NS2(=O)=O (stereo not given) | -13.2% |  |
| COc1ccc(CCN(C)CCCC(C#N)(c2cc(OC)c(OC)c(OC)c2)C(C)C)cc1OC (stereo not given) | -1.42% |  |
| CCCCCN(CCCCC)C(=O)C(CCC(=O)O)NC(=O)c1ccc(Cl)c(Cl)c1 (stereo not given) | -6.72% |  |
| CN1CCN(C2=Nc3ccccc3Oc3ccc(Cl)cc32)CC1 | -5.21% |  |
| O=c1[nH]c(=O)n([C@H]2C[C@H](O)[C@@H](CO)O2)cc1Br | -8.28% |  |
| CCc1cccc(N(C)C(N)=Nc2cccc3ccccc23)c1 | 1.9% |  |
| Cc1ccc(/C(=C\CN2CCCC2)c2ccccn2)cc1 | -0.549% |  |
| Cc1ccc(=O)n(-c2ccccc2)c1 | 9.4% |  |
| COCCOC(=O)C1=C(C)NC(C)=C(C(=O)OC(C)C)C1c1cccc([N+](=O)[O-])c1 (stereo not given) | -16.2% |  |
| O=C(O)CP(=O)(O)O | -3.55% |  |
